The values below come from PubChem BioAssay AID1454 (National Center for Advancing Translational Sciences (NCATS), 2008).

In all, about 130,000 compounds went through this assay and about 550 (0.42%) were called active. Inconclusive results (about 4%) are left out. Only a selection was taken, and actives are over-represented in it overall. Unmarked numbers belong to inactive results. The call rests on the fitted dose curve; in most records, active means well fitted inhibition curve with a large enough effect; inconclusive means small, poorly fitted or top-dose-only effect, or effect the other way; inactive means flat fitted curve, though single readings scatter.
Potency means the concentration at half of the fitted maximal effect.

This experiment can be described thus: qHTS Assay for Inhibitors of the ERK Signaling Pathway using a Homogeneous Screening Assay; Stimulation with EGF. Further: nearly all actives have a fitted effect of over 55% in size.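 On activity change, negative = inhibition: plate controls were stimulated vehicle wells for no effect and unstimulated vehicle basal for full effect.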 As to conditions: HEK293-V1b, EGF-stimulated phospho-ERK AlphaScreen; series mostly up to 57.5 µM; activity change, negative = inhibition: at the top concentration. From the text: NIH Chemical Genomics Center [NCGC]
NIH Molecular Libraries Screening Centers Network [MLSCN]
Assay Submitter (PI): Dr. Wei Zheng, NCGC/NIH
The Ras/extracellular-signal-regulated kinase (ERK) mitogen activated protein (MAP) kinase signaling pathway (ERK1/2 cascade) plays a key role in transmitting signals from the cell surface to the nucleus (Nishida and Gotoh 1993; Chang and Karin, 2001). The cascade is initiated by the small G-protein Ras, which recruits Raf from the cytosol, where activation occurs. Alternatively, this pathway can be activated by elevating intracellular cAMP, or by activation of a receptor tyrosine kinase as epidermal growth factor receptor.
Activation of the ERK pathway is essential in increased cell division and cell survival. Sustained and constitutive activation of the ERK pathway, however, has been linked to uncontrolled cell proliferation, increased cell survival, and tumor progression. Thus, the ERK has been as an attractive target for cancer chemotherapy in the past few years (Sebolt-Leopold and Herrera, 2004). Given its physiological and pathological importance, assessment of ERK phosphorylation has been broadly performed in both basic research and drug discovery. Most assays for the measurement of ERK phosphorylation use the antibody-based detection methods, such as western blot and ELISA. These assays require multiple reagent additions with cell wash steps and are not suitable for high throughout screening.
The current cell-based ERK phosphorylation assay was performed using AlphaScreen platform. AlphaScreen is a two bead-based proximity-dependent chemical energy transfer luminescent assay platform. The assay reagents (ERK SureFire(TM) kit) were supplied from TGR BioSciences (Australia). In the presence of specific antibodies, phosphorylated ERK will bring "donor" and "acceptor" beads to a proximity range (<200 nm), and subsequently lead a chemical luminescent reaction upon exciting donor beads with 680 nm laser. To exclude the assay-related false positives, we used a biotinylated rabbit IgG to perform counter-screen. The biotinylated antibody mimics the phosphorylated ERK1/2 for bringing streptavidin coated beads and protein-A coated beads to a proximity range for the AlphaScreen detection.
NCGC Assay Protocol Summary:
HEK293 cells stably expressing type-1 vasopressin receptor (V1b) were maintained in DMEM medium (Invitrogen, Carlsbad, CA) at 37C under a humidified atmosphere containing 5% CO2 and 95% air. The medium contained 10% FBS, 2 mM L-glutamine, non-essential amino acid, pyruvate and 50 U/ml penicillin and 50 ug/ml streptomycin (Invitrogen). The aliquots of frozen cells were stored at -135C and used for the compound screening. All compounds were screened as titrations from 0.6 nM to 46 uM final concentration. Epidermal growth factor (EGF) was used to stimulate the ERK phosphorylation pathway. The ERK phosphorylation in cells was determined using an AlphaScreen assay kit provided by […]. Data were normalized to the controls for basal activity (DMSO only) and 100% activation (25 nM EGF). AC50 values were determined from concentration-response data modeled with the standard Hill equation.
(1) Seed 4 ul/well of resuspended frozen HEK293 cells containing 2000 cells in white 1536-well plates for overnight with 1% FBS at 37C under a humidified atmosphere containing 5% CO2 and 95% air.
(2) Add 23 nL compounds in DMSO solution. The final titration was 0.6 nM to 46 uM.
(3) Incubate at 37C for 30 min.
(4) Dispense 0.5uL EGF (25 nM in final)
(5) Incubate at 37C for 5 min.
(6) Dispense 0.5uL of 1:2 diluted 5x lysis buffer.
(7) Incubate at 37C for 10 min.
(8) Dispense 1.5uL of mixture of activation buffer and reaction buffer with AlphaScreen beads (streptavidin donor beads and protein-A acceptor beads, 10 ng/well for each).
(9) Incubate at room temperature for 5 hr.
(10) Detect the assay plate in an EnVision plate reader (PerkinElmer) using the AlphaScreen detection mode.
[…]
On the technique in general: Quantitative high-throughput screening tests each substance at several concentrations.
For the compound `N#Cc1c(Cl)c(Cl)c(Cl)c(C#N)c1Cl`, the Potency is 3.98 µM (active).

In the case of `CCCCC/C=C\C/C=C\C/C=C\C=C\[C@H](CCCC(=O)O)OO`, the activity change, negative = inhibition was -6.51% [at 11.5 µM].

With `COC1=C[C@]23CCCN2CCc2cc4c(cc2[C@@H]3[C@@H]1O)OCO4`, the activity change, negative = inhibition was -6.17% [at 11.5 µM].

In the case of `CNC(=O)Nc1ccc(C(O)(C(=O)OC)C(F)(F)F)cc1` (stereo not given), the “activity change, negative = inhibition” value was -23.3%.

For `Cc1cc(-c2n[nH]c(=S)n2-c2ccc(C)c(C)c2)no1`, the Potency is 3.98 µM (active).

Turning to `CCCCCCCCCCCCn1ccc(=N)cc1`, the Potency was 22.4 µM (active).

As for `O=C1CC(=O)N(Cc2ccccc2)C(=O)N1CCCCCCN1C(=O)CC(=O)N(Cc2ccccc2)C1=O`, the “activity change, negative = inhibition” value was -1.77%.

Turning to `C1CC[C@H]([C@@]23C[C@H](C[C@H]4CCCN[C@H]42)[C@@H]2CCCCN2C3)NC1`, the activity change, negative = inhibition is -0.522% [at 11.5 µM].

Take `CN1CCN(/N=C/c2c[nH]c3ccccc23)CC1`: the “activity change, negative = inhibition” value is -3.79%.

For `COc1ccc(-n2c(O)c(C(C)=Nc3ccc4c(c3)CCC4)c(=O)[nH]c2=O)cc1`, the “activity change, negative = inhibition” value is -0.92%.

On to `O=c1[nH]c(=O)n(CCc2ccc(F)cc2)c(O)c1/C=N/N1CCCCC1`, for which the “activity change, negative = inhibition” value is -5.95%.

For the compound `CCCCC(=O)N/N=C/c1c(O)n(-c2ccccc2)c(=O)[nH]c1=O`, the “activity change, negative = inhibition” value is -2.47%.

Turning to `O=c1[nH]c(=O)n(-c2ccc(F)cc2)c(O)c1C=NCCN1CCCCC1`, the “activity change, negative = inhibition” value was -5%.

Turning to `Fc1ccc(C2N3CCCN23)cc1` (stereo not given), the “activity change, negative = inhibition” value is 3.92%.

With `CC(=O)Cc1ccc(OC(C)C)cc1`, the “activity change, negative = inhibition” value was 10.3%.
